IDH1 R132H inh = qHTS for Inhibitors of mutant isocitrate dehydrogenase 1 (IDH1): qHTS; Isocitrate dehydrogenase [NADP] cytoplasmic (Homo sapiens), O75874; Potency, µM (series often up to 76.6 µM), inactives show at the top dose activity change, negative = inhibition, usual class: inhibitors; IDH1-R132H enzyme, NADPH consumption, diaphorase/resazurin fluorescence; 0.093% of 390,000 active; further: potency means the concentration at half of the fitted maximal effect; on the % scale 0 is the no-effect control and ±100 the full control effect; nearly all actives have a fitted effect of over 65% in size
Target sequence (O75874 whole entry R132H, stated change not applied): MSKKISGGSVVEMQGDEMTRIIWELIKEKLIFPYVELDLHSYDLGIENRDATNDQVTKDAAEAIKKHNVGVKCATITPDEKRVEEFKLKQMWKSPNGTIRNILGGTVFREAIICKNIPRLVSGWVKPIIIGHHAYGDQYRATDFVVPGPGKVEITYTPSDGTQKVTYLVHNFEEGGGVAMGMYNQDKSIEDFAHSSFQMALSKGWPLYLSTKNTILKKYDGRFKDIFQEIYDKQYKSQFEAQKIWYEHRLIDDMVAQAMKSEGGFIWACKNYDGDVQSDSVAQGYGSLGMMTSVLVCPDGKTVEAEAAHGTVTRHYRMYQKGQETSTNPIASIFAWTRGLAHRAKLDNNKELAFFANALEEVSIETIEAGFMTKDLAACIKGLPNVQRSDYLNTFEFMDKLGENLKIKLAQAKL
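IDH1-R132H (0.5 ug/mL dispensed) in pH 7.5 Tris buffer was preincubated 30 min with compound, then given a substrate mix of 0.016 mM NADPH and 2 mM alpha-KG for 80 min at room temperature; remaining NADPH was read by diaphorase/resazurin fluorescence.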
IL2 activator = qHTS of IL-2 Activators; IL-2 activation reporter assay, cell-based qHTS; stimulated with anti-CD3/CD4/CD28 beads; in transgenic mouse T cells; activation, % (series mostly up to about 46 µM); 0.065% of 360,000 active; in the data active means activation above about 50%; inconclusive means mostly about 30% to 49%; further: 0% is about no effect
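Unstimulated transgenic mouse T cells preincubated 60 min with compound, then stimulated with anti-CD3/anti-CD4-coated beads plus anti-CD28 for 18 h at 37 degrees C. IL-2 response read as EGFP and DsRed fluorescence by plate cytometry.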
BRCA1 expr act = qHTS Assay to Identify Small Molecule Activators of BRCA1 Expression; Potency, µM (series often up to 46.1 µM), for inactives: at the top dose activation, most hits filed as activators; MCF7-BRCA1-FFLuc reporter, luminescence, 48 h; response scale: scaled: vehicle 0%, 10 µM genistein 100%; 1.1% of 380,000 active; further: potency means the concentration at half of the fitted maximal effect; nearly all actives have a fitted effect of over 80% in size
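48 h compound treatment of MCF7-BRCA1-FFLuc cells (phenol-red free MEM, 37 °C), then 15 min with luciferase substrate and luminescence imaging.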
Giardia kill = Small Molecules that selectively kill Giardia lamblia: qHTS | Giardia lamblia trophozoite viability | 0.15% of 340,000 active | activity change, % at 7.66 µM, hits read low; in the data active means activity change below about -80%; inconclusive means between about -30% and that limit;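 further: parasites exposed to compound for two days anaerobically before the ATP read; on the % scale 0 is the no-effect control and ±100 the full control effect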
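Viability, read as ATP luminescence: trophozoites at 100 cells/well, compound added, 48 hrs anaerobic at 37 deg C, then 15-30 min room-temperature development before reading.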
TrxR1 substrate = qHTS Assay for Substrates of Mammalian Selenoprotein Thioredoxin Reductase 1 (TrxR1): qHTS; Thioredoxin reductase 1, cytoplasmic (Rattus norvegicus), O89049; purified TrxR1 substrate turnover, NADPH consumption readout; Potency, µM (doses to about 114 µM), for inactives: at the top dose activity change, negative = substrate turnover; 0.01% of 390,000 active; further: potency means the concentration at half of the fitted maximal effect; on the % scale 0 is the no-effect control and ±100 the full control effect; nearly all actives have a fitted effect of over 50% in size
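Rat TrxR1, dispensed at 90 nM, was prereduced with 400 uM NADPH (final) for 5 min at ~22 deg C, then incubated with compound 15 min before 400 uM selenite. A first-read NADPH fluorescence drop versus no-compound background flagged substrates.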
TrxR1 inh = qHTS Assay for Inhibitors of Mammalian Selenoprotein Thioredoxin Reductase 1 (TrxR1): qHTS; Thioredoxin reductase 1, cytoplasmic (Rattus norvegicus), O89049; recombinant rTrxR1, NADPH fluorescence consumption, selenite substrate; Potency, µM (top dose mostly 114 µM), without a hit: top-dose activity change, negative = inhibition, actives largely listed as inhibitors; 1% of 390,000 active; AID 588453, 2011; further: potency means the concentration at half of the fitted maximal effect; on the % scale 0 is the no-effect control and ±100 the full control effect; nearly all actives have a fitted effect of over 65% in size
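Rat TrxR1 (90 nM in the dispensed reagent) was pre-reduced with 400 uM NADPH for 5 min at room temperature, then incubated with compound for 15 min. After 400 uM selenite was added, NADPH fluorescence (Ex 340/Em 450 nm) was followed for 8 min.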
Numbers without * were called inactive; ? = inconclusive; . = not tested or not shown; [ ] = another dose, or the depositor's remark. Rows were chosen to be rich in hits. Some 2.2% of all compounds tested hit in one or more screens of this group. Unless noted, the call rests on the fitted dose curve; in most records, active means well fitted curve in the direction sought with a large enough effect; inconclusive means small, poorly fitted or top-dose-only effect, or another doubt; inactive means no such curve, though single readings can be large; an effect the other way counts as inactive or inconclusive.

SMILES | IDH1 R132H inh | IL2 activator | BRCA1 expr act | Giardia kill | TrxR1 substrate | TrxR1 inh
Cc1ccc(-c2[nH][nH]c(=O)c(=O)c2N=Nc2ccccc2)cc1 | 2% | -1 | -2% | -92* | -6% | -11%
COc1cc(S(=O)(=O)Nc2ccc(C)cc2)ccc1N=Cc1c(C)[nH]n(-c2ccc(C)cc2)c1=O | 1% | 21 | -36% | 3 | 7%[57.1 µM] | 28%[57.1 µM]
Fc1ccc(Cc2cn3cc(-c4ccc(Cl)cc4)nc3s2)cc1 | -1% | . | 0.89µM* | . | 3% | 22%
C=CCn1c(SCC(=O)N(CC)C2CCS(=O)(=O)C2)nc2scc(-c3ccccc3)c2c1=O (stereo not given) | 2% | -5 | -21% | -2 | -8% | 45µM*
CC(=O)N(C)c1cc([N+](=O)[O-])ccc1OCc1ccccc1 | 0% | -4 | 3% | -13 | 7%[11.4 µM] | 16%[11.4 µM]
[O-][n+]1c2ccccc2c2n1CCCN=C2c1ccc(Cl)cc1 | -14% | 1 | -12% | -84* | -2% | 12%
CC(=O)N(C1=C(N)C(=O)c2ccccc2C1=O)C(C)C | 13% | 1 | 6% | -15 | 3% | 79µM*
Cc1ccc(C(=O)Nc2ccc3c(c2)OCCO3)c(Cl)c1 | 3% | 2 | ? | -83* | -5% | 11%
Cc1cc([N+](=O)[O-])nn1CC(=O)c1ccccc1 | -3% | 0 | 6% | -15 | 0% | 16%
COc1ccc(Nc2nc(N)nc(CSc3nccn3C)n2)cc1 | 4% | 0 | 3.2µM* | 13 | -2% | 18%
C[N+]1(CC(=O)c2ccc(O)c(O)c2)CCOCC1 | . | . | 6% | . | -13% | -16%
CCOC(=O)c1ccccc1NC(=O)Cn1cc(C(=O)c2cccc(OC)c2)c(=O)c2ccc(C)nc21 | 4% | . | . | . | -7%[57.1 µM] | -12%[57.1 µM]
Nc1nc(-c2ccc(-c3ccccc3)cc2)cs1 | 0% | 0 | ? | -13 | 7%[57.1 µM] | 14%[57.1 µM]
CCCCNC(=O)c1ccc2c(OCC)n(CCCC)nc2c1 | 12% | 3 | -1% | -12 | 73% | -3%
CCCCCCC[n+]1ccc(/C=C/c2c(C)[nH]c3ccccc23)c2ccccc21 | . | . | . | . | 3% | -8%
CC1CCN(C(=O)c2cc3ccccc3o2)CC1 | 3% | 0 | 11µM* | -3 | 2%[57.1 µM] | -7%
Cn1ccsc1=NC(=O)c1ccc(Cl)cc1 | 4% | 0 | 51% | -4 | 7%[57.1 µM] | 16%[57.1 µM]
Cc1nc([N+](=O)[O-])c(Sc2nc3ccccc3[nH]2)n1Cc1ccccc1 | 6% | -1 | -17% | 10 | -2% | 3.5µM*
O=C1C=CC(=O)N1c1ccccc1N1C(=O)C=CC1=O | -8% | 1 | -80% | 7 | 4% | 0.32µM*
COc1cccc2c(=O)c3ccccc3oc12 | -3%[38.3 µM] | 0 | ? | 8 | 13% | 2%
Cc1ccccc1SCC(=O)OCC(=O)Nc1sccc1C(N)=O | 2% | -2 | 0% | -13 | -5% | -6%
CCOC(=O)C1=C(C)c2ccccc2N(C(=O)OC)C1(C)C(=O)OCC (stereo not given) | -5% | 0 | -24% | -13 | -2% | 35µM*
O=C(Nc1cccc(O)c1)c1cc(-c2ccc3c(c2)OCO3)on1 | 0% | -1 | 39% | -82* | 8% | 24%
C=CCNc1nnc(SC2CC(=O)N(c3ccc(OC)cc3)C2=O)s1 (stereo not given) | -1% | -1 | -7% | -10 | 11% | 4µM*
N#C/C(=C/c1ccc(N2CCOCC2)o1)c1nc2ccccc2[nH]1 | 5% | 25 | ? | -1 | 5%[57.1 µM] | -20%[57.1 µM]
SMILES | IDH1 R132H inh | IL2 activator | BRCA1 expr act | Giardia kill | TrxR1 substrate | TrxR1 inh
CC(=O)Nc1ccc(-c2nc3ccc(NC(C)=O)cc3o2)cc1 | -13% | -1 | 65% | -21 | 468% | 50µM*
Cc1cccc(CC(C)NC(=O)c2cc(COc3ccc(C)c(C)c3)on2)n1 (stereo not given) | 11% | -5 | 81% | -27 | -14% | -4%
Cc1ccc(C(=O)Cn2nnc3ccccc32)cc1 | 5% | 0 | 4.5µM* | -25 | -4% | -4%
COc1ccccc1NC(=S)NC(=O)C(C)(C)C | 5% | -3 | 17% | 4 | 1% | 13µM*
Cc1cccc(N2CCN(C(=O)c3nn(C)c4c3CSc3ccccc3-4)CC2C)c1 (stereo not given) | 0% | . | . | . | 2% | 18%
CC1=C(c2ccc(C(C)C)cc2)S(=O)(=O)N=C1N1CCC(C(=O)NCCc2ccco2)CC1 | . | . | . | . | -2%[57.1 µM] | 2%[57.1 µM]
COc1ccc2oc(C(=O)OCC(=O)N3CCCC(C)C3)c(C)c2c1 (stereo not given) | 0% | -2 | 30% | -1 | 76% | 6%
Cc1ccccc1C(=O)NCc1nc2cccnc2n1Cc1ccccc1 | -6% | . | . | . | 0%[57.1 µM] | 12%[57.1 µM]
COC(=O)C1=C[C@@H](C(=O)OC)[C@@H]2C3=C(C(=O)[C@@]2(CC(C)C)NC(=O)c2ccccc2)[C@H](C)n2c(=O)n(-c4ccccc4)c(=O)n2[C@@H]3C1 | . | . | . | 3 | -13% | -11%
Cn1nc(-c2ccc(Cl)cc2)nc2c(=O)n(C)c(=O)nc1-2 | . | . | -80% | -103* | 18µM* | ?
CCCN1CNc2c(c(=O)[nH]c(=S)n2CCc2cccc(OC)c2OC)C1 | . | . | 0% | -16 | -2% | 0%
Cc1cc(N(C)C)cc(C)c1/C=C/c1cc[n+](C)c2ccccc12 | . | . | . | . | 12% | 10%
COc1ccc(/C=C/C(=O)Nc2cc(C)on2)cc1 | -2% | -1 | 4.5µM* | 2 | -8% | -7%
CCCS(=O)(=O)c1c(S(=O)(=O)CCC)c2cc(C(C)(C)C)ccn2c1C(=O)c1ccccc1 | -22% | . | . | . | -9% | -7%
O=C(Cc1c[nH]c2ccccc12)N1CCc2ccccc21 | 3% | 3 | 11µM* | -8 | -9% | -7%
CC(C)(C)c1ccc(O)c(O)c1 | 0% | 0 | -15% | 15 | 12% | 22µM*
CCn1c(SCc2nc3ccccc3nc2C)nnc1-c1cccs1 | 5% | 1 | -4% | 20 | -2% | -5%
CN1CCc2c(OCC(=O)N3N=C(c4cccs4)CC3c3ccc(F)cc3)cccc2C1=O (stereo not given) | 0% | 0 | -14% | 14 | 11% | 14µM*
CCOc1ccc(C(=O)c2cn(CC(=O)Nc3ccc(C)c(C)c3)c3ccc(OCC)cc3c2=O)cc1 | 12% | . | 9% | . | 5% | 15%
O=C(COC(=O)c1ccc2c(c1)OCO2)NC1CCS(=O)(=O)C1 (stereo not given) | 0% | 0 | -2% | 9 | 11% | 79µM*
NC(=O)C1CCN(C2=C(NS(=O)(=O)c3ccc(Cl)cc3)C(=O)c3ccccc3C2=O)CC1 | -2% | 0 | 26% | 5 | -2% | 20µM*

High-throughput results: PubChem, National Center for Advancing Translational Sciences (NCATS)
